For 40 sequences, sensor-assay potency score (higher = more potent) results are on record in the OligoGym collection.
Note: reference of the scale not given here.

One assay concerns the target ZBTB24. Description: pooled miR-30 sensor sort-seq; sequence = guide strand. To be noted: shRNA.
In the case of TTAAGAACTGAGCAGTAGCCAG, the sensor-assay potency score (higher = more potent) is -1.12.

TTAAGTTTGACGGATCTCCAAA displayed a sensor-assay potency score (higher = more potent) of -1.

The sequence TTTAGCTGTCTGTTCTGGCTGA yielded a sensor-assay potency score (higher = more potent) of 0.857.

For the sequence TGTAGCTGAAGAATATTCCTGA, the sensor-assay potency score (higher = more potent) amounted to 0.823.

Consider TTGGAAGTCTGTGTAAGCCTTT, for which the sensor-assay potency score (higher = more potent) was -0.108.

The target of another assay is ZBTB39. The description is as above. To be noted: shRNA.
For the sequence TTGCTTGTGAAACAGCCCGGGG, the sensor-assay potency score (higher = more potent) is -1.25.

Sequence TAGTGTTTCAAGCAAAACCATT had a sensor-assay potency score (higher = more potent) of -1.46.

Consider TTAGACATCTACTATTTGGGGA, for which the sensor-assay potency score (higher = more potent) was 0.801.

Regarding TTAGTTTCACACATGTCGCAGG, the sensor-assay potency score (higher = more potent) is -0.128.

Consider TATTATGCTAGAGACAATCTGG, for which the sensor-assay potency score (higher = more potent) was determined as 0.145.

In turn, TAGAACTTTCTTGCACACCTGG came in with a sensor-assay potency score (higher = more potent) of -0.103.

Consider AAGTCCACCACATAGGTCCTGG, for which the sensor-assay potency score (higher = more potent) was -0.52.

Consider TAAGCAGACACCAACATCCCTG, for which the sensor-assay potency score (higher = more potent) was -0.047.

Turning to TAAAGAAACATCAAAATCGAGT, the sensor-assay potency score (higher = more potent) was -0.558.

TTCAACACTAGCAAAAACCTGT showed a sensor-assay potency score (higher = more potent) of -0.0406.

For TTAAACACAACACAGAACAGAA, the sensor-assay potency score (higher = more potent) is -0.952.

For the sequence TTAAGTACACAGACCACCCAGC, the sensor-assay potency score (higher = more potent) is -0.108.

The target in another assay is ZBTB5. The assay is described as above. To be noted: shRNA.
In turn, TTAATCTCACAAGACACTGGTC had a sensor-assay potency score (higher = more potent) of -0.0713.

Turning to TTAAGTAATGTTTACATGCCTT, the sensor-assay potency score (higher = more potent) is -0.579.

In turn, ATCAAAACTAGTCTCAACCTGA gave a sensor-assay potency score (higher = more potent) of 0.322.

For the sequence TTTGGTTAATCTGTCGTCGAAA, the sensor-assay potency score (higher = more potent) was -0.689.

Turning to TTACAAACTACTTTCTGACTGC, the sensor-assay potency score (higher = more potent) came out at 0.686.

Turning to TAGGTTATTTGTGACTTCCAAA, the sensor-assay potency score (higher = more potent) was -1.29.

Regarding TTTTGCATCACTATACAGGGAT, the sensor-assay potency score (higher = more potent) amounted to 0.397.

TGCACTTTGACAGAACATCTGC registered a sensor-assay potency score (higher = more potent) of -0.0496.

TACTTGATTACTTCTATGCTAT showed a sensor-assay potency score (higher = more potent) of 0.0849.

In the case of TTGATAGAACTTTATGATCTGT, the sensor-assay potency score (higher = more potent) turned out to be 0.242.

Take TACAATGACACAATCACAGAGC: the sensor-assay potency score (higher = more potent) was 0.0287.

TAATCTGTCGTCGAAAACGGTA returned a sensor-assay potency score (higher = more potent) of -0.933.

In the next assay the target is ZBTB8A. The description is as above. To be noted: shRNA.
The sequence TTCAGCATCAATCTGTGCTTGT displayed a sensor-assay potency score (higher = more potent) of 0.622.

In the case of TAAATCTTTTTCCACAAGCTTG, the sensor-assay potency score (higher = more potent) is -1.26.

As to TAGCGAATAATACATTTCGATG, the sensor-assay potency score (higher = more potent) is -1.75.

For the sequence TAAAGTAGCCGCTACTAGCGAA, the sensor-assay potency score (higher = more potent) is -0.929.

Take TTTTTAATGGACTCTTTCCTTG: the sensor-assay potency score (higher = more potent) was -0.893.

TTGTTGAGTATTCTTCTGGGAG showed a sensor-assay potency score (higher = more potent) of -0.386.

In turn, TTGACTTATAATGAGTAACTTC registered a sensor-assay potency score (higher = more potent) of -0.468.

TTTCTTTCTCACTAATGTCTAA gave a sensor-assay potency score (higher = more potent) of -0.493.

The sequence TACACTTATGACATCAGTCATC gave a sensor-assay potency score (higher = more potent) of -0.715.

TAAAAGTCTTACATACACTTAT registered a sensor-assay potency score (higher = more potent) of -0.256.

TCACAAAATACATCTTGCCTGC had a sensor-assay potency score (higher = more potent) of -0.43.
